Experimental data taken from PubChem BioAssay AID624162 (National Center for Advancing Translational Sciences (NCATS), 2012).
The other results are listed elsewhere or left out. Records with an inconclusive call do not appear. Activity calls are given as the source filed them. Calls come from the whole dose curve; as a rule, active = well fitted inhibition curve with a large enough effect; inconclusive = small, poorly fitted or top-dose-only effect; inactive = no such curve, though single readings can be large or run the other way.

Target: Histone-lysine N-methyltransferase 2A (Homo sapiens) (UniProt Q03164)
Assay: qHTS Fluorescence Polarization (FP) Assay for Inhibitors of MLL CXXC domain - DNA interaction: HTRF Assay; note: nearly all actives have a fitted effect of over 80% in size
Details: MLL CXXC-DNA binding, biochemical; series mostly up to 172 µM; activity change, negative = inhibition: at the top concentration
From the text: The MLL (Mixed Lineage Luekemia) gene is involved in chromosomal translocation that results in either acute lymphoid leukemia (ALL) or acute myeloid leukemia (AML). Chromasomal translocation of MLL gene is responsible for the fusion of N-terminal MLL to more than 60 different partner genes in frame. Many of the MLL partner genes contain transcription activation domains or function as transcriptional activators. Despite the heterogeneity of fusion partners, the N-terminus of MLL fusion proteins always consists of the N-terminal menin binding motif and the CXXC domain. The MLL-CXXC domain specifically recognizes unmethylated CpG sequences of the HOX-A gene. Disruption of the MLL-CXXC and HOX-A gene interaction leads to down regulation of HOX-A gene expression and may potentially reverse leukemogenesis. We have miniaturized and optimized an in-vitro assay to screen for inhibitors of the MLL-CXXC domain and HOX-A DNA interaction, which could have utility in MLL fusion leukemias.
This is a hit validation assay that tests this hits identified in the primary screen in this secondary screen, using an HTRF a read-out.
NIH Molecular Libraries Probe Production Network [MLPCN]
NIH Chemical Genomics Center [NCGC]
PI Name: John Bushweller, University of Virgina
One microliter of 7microM GST-MLL-CXXC solution prepared in assay buffer (50 mM TRIS-HCl pH 7.5, 50 mM NaCl, 1 mM DTT, 0.05% BSA) was dispesed into a 1536 well plate. Compound solution and unlabeled HOX-A9 was tranferred into the assay plate using the Kalypsys 1536-pin tool and incubated at room temperature for 5 min. One microL of 50nM Biotinylated-HOX-A9 solution prepared in assay buffer was dispensed into the assay plate; centrifuge for 30 seconds at 1000 RPM; and incubated for 30 min at room temperature. Next, 3 microL/well detection reagent mixture of 2.8 nM Eu3+-Cryptate-anti-GST-AB and 100 nM Streptavidin linked XL665 (Cisbio, MA) was added. RT-FRET read was taken after 60min of room temp incubation using the PerkinElmer Envision plate reader equipped with Eu3+ HTRF optimized filter set; EX 337nm / EM […].
% is set by controls: 0 for no effect and ±100 for the full control effect.

Sequence of Histone-lysine N-methyltransferase 2A (Homo sapiens) (Q03164 whole entry, looked up, the tested form may be a part): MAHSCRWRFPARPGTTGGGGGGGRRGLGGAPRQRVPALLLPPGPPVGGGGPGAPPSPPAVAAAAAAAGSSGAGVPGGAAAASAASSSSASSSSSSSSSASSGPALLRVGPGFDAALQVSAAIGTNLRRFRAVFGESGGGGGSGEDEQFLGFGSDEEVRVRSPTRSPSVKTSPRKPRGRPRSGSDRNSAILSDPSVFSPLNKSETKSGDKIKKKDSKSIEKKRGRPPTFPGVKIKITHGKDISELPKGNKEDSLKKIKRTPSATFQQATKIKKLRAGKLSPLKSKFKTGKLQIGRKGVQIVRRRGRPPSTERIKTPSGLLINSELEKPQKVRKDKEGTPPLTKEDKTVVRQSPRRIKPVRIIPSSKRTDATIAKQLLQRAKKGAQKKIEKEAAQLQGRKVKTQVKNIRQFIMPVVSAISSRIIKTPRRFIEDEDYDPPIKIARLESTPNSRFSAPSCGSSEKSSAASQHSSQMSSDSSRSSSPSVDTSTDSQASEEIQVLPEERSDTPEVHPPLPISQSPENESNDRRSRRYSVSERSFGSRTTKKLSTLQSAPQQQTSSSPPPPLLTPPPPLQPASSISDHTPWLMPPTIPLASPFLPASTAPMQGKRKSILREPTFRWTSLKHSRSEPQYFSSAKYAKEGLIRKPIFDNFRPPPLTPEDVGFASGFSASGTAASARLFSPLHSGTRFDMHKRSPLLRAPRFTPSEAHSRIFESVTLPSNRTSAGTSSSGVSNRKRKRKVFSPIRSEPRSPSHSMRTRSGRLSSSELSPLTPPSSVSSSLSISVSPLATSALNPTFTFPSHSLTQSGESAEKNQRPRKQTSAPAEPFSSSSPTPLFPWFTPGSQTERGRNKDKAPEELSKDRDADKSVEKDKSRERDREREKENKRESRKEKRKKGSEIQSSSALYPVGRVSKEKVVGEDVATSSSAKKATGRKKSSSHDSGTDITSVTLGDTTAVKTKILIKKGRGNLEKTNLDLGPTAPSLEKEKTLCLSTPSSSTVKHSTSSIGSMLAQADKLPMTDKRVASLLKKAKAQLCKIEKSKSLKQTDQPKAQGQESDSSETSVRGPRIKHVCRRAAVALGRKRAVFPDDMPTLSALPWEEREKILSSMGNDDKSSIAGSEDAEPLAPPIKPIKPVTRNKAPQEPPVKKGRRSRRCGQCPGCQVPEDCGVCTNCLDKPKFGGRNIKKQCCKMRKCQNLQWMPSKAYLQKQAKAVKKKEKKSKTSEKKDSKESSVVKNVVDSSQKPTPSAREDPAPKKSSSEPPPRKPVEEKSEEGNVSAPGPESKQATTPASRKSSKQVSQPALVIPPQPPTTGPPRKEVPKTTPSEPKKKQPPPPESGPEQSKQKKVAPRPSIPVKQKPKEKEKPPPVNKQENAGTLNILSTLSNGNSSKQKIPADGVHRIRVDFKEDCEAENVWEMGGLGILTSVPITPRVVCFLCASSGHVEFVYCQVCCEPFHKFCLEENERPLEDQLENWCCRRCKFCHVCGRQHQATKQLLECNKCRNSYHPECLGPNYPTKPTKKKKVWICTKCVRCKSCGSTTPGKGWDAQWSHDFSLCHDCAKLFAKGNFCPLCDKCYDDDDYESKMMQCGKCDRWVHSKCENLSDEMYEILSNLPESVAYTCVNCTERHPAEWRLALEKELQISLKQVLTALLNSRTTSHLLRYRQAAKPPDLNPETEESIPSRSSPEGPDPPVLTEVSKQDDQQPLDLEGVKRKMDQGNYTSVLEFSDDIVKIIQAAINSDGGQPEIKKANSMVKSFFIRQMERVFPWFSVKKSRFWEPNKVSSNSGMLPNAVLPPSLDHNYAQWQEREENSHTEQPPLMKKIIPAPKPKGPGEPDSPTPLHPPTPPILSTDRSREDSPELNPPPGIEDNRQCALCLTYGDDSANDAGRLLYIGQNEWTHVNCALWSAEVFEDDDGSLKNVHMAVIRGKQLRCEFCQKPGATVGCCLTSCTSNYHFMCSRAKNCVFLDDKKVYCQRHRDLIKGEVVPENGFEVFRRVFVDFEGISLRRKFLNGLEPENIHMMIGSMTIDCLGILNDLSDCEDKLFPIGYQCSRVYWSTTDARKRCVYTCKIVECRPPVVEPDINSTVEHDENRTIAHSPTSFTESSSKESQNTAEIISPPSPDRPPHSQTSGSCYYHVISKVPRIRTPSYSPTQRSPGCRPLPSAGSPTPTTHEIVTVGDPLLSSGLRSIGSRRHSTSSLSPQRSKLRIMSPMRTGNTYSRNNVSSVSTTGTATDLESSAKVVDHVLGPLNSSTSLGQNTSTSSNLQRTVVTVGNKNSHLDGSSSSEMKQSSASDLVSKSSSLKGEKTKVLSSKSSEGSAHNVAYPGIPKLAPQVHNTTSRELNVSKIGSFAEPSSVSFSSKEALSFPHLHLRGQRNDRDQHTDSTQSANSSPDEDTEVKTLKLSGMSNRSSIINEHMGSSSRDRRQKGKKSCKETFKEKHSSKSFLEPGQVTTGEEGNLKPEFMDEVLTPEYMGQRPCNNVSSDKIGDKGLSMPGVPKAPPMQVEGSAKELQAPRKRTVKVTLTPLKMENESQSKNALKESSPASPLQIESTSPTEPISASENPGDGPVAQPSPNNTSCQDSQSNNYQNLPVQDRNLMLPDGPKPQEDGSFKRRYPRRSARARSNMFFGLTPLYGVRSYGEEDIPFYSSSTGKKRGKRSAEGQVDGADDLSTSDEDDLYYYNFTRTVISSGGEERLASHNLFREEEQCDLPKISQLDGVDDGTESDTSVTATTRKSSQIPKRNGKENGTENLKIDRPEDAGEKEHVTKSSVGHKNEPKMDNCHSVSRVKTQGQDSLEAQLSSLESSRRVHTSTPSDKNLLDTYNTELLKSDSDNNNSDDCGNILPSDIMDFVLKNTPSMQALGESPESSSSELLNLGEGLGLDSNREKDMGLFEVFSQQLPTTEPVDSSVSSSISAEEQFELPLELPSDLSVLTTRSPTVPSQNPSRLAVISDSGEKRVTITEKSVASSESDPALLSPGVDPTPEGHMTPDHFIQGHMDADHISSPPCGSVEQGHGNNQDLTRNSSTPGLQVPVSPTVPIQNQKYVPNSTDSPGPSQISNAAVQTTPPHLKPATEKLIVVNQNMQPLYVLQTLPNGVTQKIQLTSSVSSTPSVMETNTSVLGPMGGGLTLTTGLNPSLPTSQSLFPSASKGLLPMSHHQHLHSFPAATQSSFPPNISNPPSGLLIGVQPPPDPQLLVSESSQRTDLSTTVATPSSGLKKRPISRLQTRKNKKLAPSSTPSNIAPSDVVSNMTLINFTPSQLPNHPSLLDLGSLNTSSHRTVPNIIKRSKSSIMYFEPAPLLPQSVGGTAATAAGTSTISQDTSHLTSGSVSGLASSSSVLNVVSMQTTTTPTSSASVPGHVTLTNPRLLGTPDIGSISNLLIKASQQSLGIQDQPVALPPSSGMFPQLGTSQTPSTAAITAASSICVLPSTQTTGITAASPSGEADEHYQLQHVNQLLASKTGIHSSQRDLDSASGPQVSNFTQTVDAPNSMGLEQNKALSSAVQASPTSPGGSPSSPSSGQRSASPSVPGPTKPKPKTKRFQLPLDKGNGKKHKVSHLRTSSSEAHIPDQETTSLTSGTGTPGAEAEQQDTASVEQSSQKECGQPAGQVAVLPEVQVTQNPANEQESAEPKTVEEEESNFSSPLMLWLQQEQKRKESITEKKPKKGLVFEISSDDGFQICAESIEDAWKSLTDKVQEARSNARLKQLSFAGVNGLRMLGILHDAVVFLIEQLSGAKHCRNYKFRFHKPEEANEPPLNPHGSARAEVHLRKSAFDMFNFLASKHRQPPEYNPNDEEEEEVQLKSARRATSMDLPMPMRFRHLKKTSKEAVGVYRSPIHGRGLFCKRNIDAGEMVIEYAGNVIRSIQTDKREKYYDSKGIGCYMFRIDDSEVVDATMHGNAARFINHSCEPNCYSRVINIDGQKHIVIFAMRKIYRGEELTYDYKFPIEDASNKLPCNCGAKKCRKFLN

Activity change, negative = inhibition, inactive:
COc1ccc(-c2onc3ccc(C(C)=O)cc23)cc1 6.05%, COc1cc(/C=C2/C(=O)NN(c3ccc(F)cc3)C2=O)cc([N+](=O)[O-])c1O 84.9%, COc1ccc(S(=O)(=O)/N=C2\C=C(NS(=O)(=O)c3ccccc3)C(=O)c3ccccc32)cc1 74.8%, O=C1NN(c2ccccc2)C(=O)/C1=C/c1ccc(-c2cccc(C(=O)O)c2)o1 7.82%
